Assay outcomes deposited in PubChem BioAssay by National Center for Advancing Translational Sciences (NCATS).
D2 PAM-1: potentiates the human D2 dopamine receptor allosterically. P14416. DiscoveRx D2 beta-arrestin cells, luminescence, 90 min; 100% = 57 uM dopamine signal. potentiation, % (no concentration beside the values). hit rate 0.23% among 360,000. AID 624464; in the data active means potentiation above about 50%; inconclusive means mostly about 30% to 49%
Target sequence (P14416 whole entry, looked up): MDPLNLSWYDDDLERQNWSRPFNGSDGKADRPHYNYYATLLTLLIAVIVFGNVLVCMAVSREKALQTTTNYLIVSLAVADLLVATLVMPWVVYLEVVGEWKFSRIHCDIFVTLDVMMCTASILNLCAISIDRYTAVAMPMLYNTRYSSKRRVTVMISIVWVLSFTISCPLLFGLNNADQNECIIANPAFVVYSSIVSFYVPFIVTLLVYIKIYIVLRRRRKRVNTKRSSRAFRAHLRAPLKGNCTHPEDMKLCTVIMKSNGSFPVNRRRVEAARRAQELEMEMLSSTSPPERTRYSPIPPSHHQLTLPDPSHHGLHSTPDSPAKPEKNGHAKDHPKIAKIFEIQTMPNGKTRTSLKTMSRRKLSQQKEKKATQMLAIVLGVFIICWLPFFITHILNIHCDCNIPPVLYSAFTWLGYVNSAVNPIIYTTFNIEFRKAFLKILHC
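D2 cells co-treated with compound plus 50 nM dopamine (EC20) for 90 min at 37 deg C to detect potentiation. Beta-arrestin recruitment was read as enzyme-fragment luminescence after 1 h at ambient temperature. Full response was set by 57 uM dopamine.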
D2 ag-1: activates the human D2 dopamine receptor; hit rate 0.084% among 360,000; P14416; activation, % (no concentration beside the values); DiscoveRx PathHunter D2 beta-arrestin, luminescence, 90 min; 100% = 57 uM dopamine signal; in the data active means activation above about 40%; inconclusive means between about 15% and that limit
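Agonist mode: compounds alone added to overnight-plated D2 PathHunter cells for 90 min at 37 C, with 57 uM final dopamine (EC100) defining full response. Beta-arrestin recruitment detected by chemiluminescent reagent, read after 1 h at ambient temperature.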
D2 PAM-2: D2 dopamine receptor (human) potentiation | P14416 | AID 485347 | hit rate 0.34% among 340,000 | potentiation, % at 10 µM | HEK293 T-REx D2, calcium flux, EC20 dopamine potentiation;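 active means potentiation over 3 SD above the plate norm, cut at about 30% in these data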; further: 0% is about no effect
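Tetracycline-induced Hek293 Trex D2 cells, force-coupled to calcium, loaded with no-wash calcium dye. Compound added with 180 s kinetic read for agonism, then EC20 dopamine and a further 180 s read for potentiation.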
D2 ag-2: agonists of human D2 dopamine receptor; P14416; HEK293 T-REx D2 cells, calcium flux agonist mode; activation, % at 2 µM; hit rate 0.53% among 340,000; AID 485358;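 active means activation over 3 SD above normal in the single-dose calcium agonist read, cut at about 30% in these data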; further: 0% is about no effect
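Tetracycline-induced HEK293 T-REx cells with force-coupled D2 receptor, plated overnight at 30 C, loaded with no-wash calcium dye. After a 10 s baseline, compound was pin-added and calcium flux read kinetically for 180 s; calcium rises flagged agonists.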
D2 antagonist: antagonists of human D2 dopamine receptor. P14416. HEK293 TREx D2 cells, calcium flux, dopamine EC80. inhibition, % at 10 µM. hit rate 2% among 340,000; in the data active means inhibition above about 30%; inactive means below that, where a call was filed; further: 0% is about no effect
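Measurement of antagonist activity uses fluorescent calcium dye in inducible HEK293 T-REx D2 cells: 10 s baseline, compound addition with 180 s read, EC80 dopamine addition with a further 180 s read.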
Numbers without * were called inactive; ? = inconclusive; · = no result shown; ! = not active in a repeat. Only some compounds are listed: those with a hit (about 2.4% of all), similar ones and a draw of the others.

SMILES | D2 PAM-1 | D2 ag-1 | D2 PAM-2 | D2 ag-2 | D2 antagonist
O=C(Nc1nccs1)c1ccc(-c2ccc(F)c(Cl)c2)o1 | -5.3 | -1.7 | 4.6 | -1.4 | -1.4
CCCCCCCC(=O)Oc1ccc(C(=O)Nc2cc(C)on2)cc1 | -0.4 | -0.4 | -9.2 | -0.8 | 37.0*
CCCOc1ccc(CNC(=O)Cn2cc3c(n2)-c2c(oc(C(=O)N4CCOCC4)c2C)CC3)cc1 | · | · | 4.9 | · | ·
C=CCc1ccccc1OCCNCCCOC | -32.2 | -5.8 | -22.0 | 0.1 | 69.1*
CCOc1cccc(Cc2c[nH]c(=O)[nH]c2=O)c1 | -12.7 | -4.9 | · | · | ·
Cc1ccc(N=Nc2c(N)[nH]n3c(=O)cc(-c4ccccc4)nc23)cc1 | -12.5 | -2.8 | -13.7 | -1.0 | -7.4
CC1CC(C)CN(CCOc2ccccc2-c2ccccc2)C1 (stereo not drawn) | -36.0 | -1.4 | -29.4 | -0.9 | 78.8*
Cc1ccc(C2=NS(=O)(=O)N(C)C(C(=O)Nc3ccc4c(c3)OCO4)=C2)cc1 | -10.0 | 1.4 | -20.6 | -0.5 | -32.7
Cc1ccc2c(=O)cc(C(=O)Nc3ccc(S(=O)(=O)N4CCC(C)CC4)cc3)oc2c1C | · | · | -4.5 | 1.0 | ·
COc1ccc(Cl)cc1NC(=O)c1c(NCc2cccnc2)sc2c1CCC(C)C2 (stereo not drawn) | · | · | 12.7 | · | ·
O=C(CCN1CCCCC1)Nc1cccc(Br)c1 | -5.8 | -4.6 | -11.1 | -0.2 | 54.8*
Cc1ccccc1NC(=O)CC1SCCNC1=O (stereo not drawn) | -4.3 | -1.9 | 4.1 | -0.9 | 45.0*
NC(=O)C1CCN(C(=O)c2ccc(Cl)c(NC(=O)c3cccs3)c2)CC1 | -3.2 | -0.8 | · | · | ·
Brc1ccccc1OCCCN1CCOCC1 | -20.8 | -0.4 | -19.8 | 0.6 | 1.7
CC12CCC(=O)N1c1ccccc1C(=O)N2c1ccccc1 (stereo not drawn) | -16.2 | 1.1 | 34.5* | 0.8 | -21.2
COC(=O)C(Cc1ccccc1)NC(=O)CCNC(=O)c1ccc(Br)cc1 (stereo not drawn) | -4.6 | -1.3 | 39.6* | · | ·
N/C(Cc1ccc([N+](=O)[O-])cc1)=N\OC(=O)c1ccccc1Br | 121.7* | 41.1* | -11.3 | 0.5 | 2.8
CCOC(=O)CCC(=O)c1c(C)oc2ccc(OC)cc12 | 0.0 | -2.5 | 30.4* | -0.5 | -1.0
Cn1c(-c2ccccc2)c(C(=O)CCl)c2ccccc21 | -9.3 | 3.6 | 38.8* | -0.7 | -0.4
COc1ccc(OC)c(NC(=O)CNC(c2ccccc2)c2ccccc2)c1 | -2.6 | -4.6 | 4.3 | -0.5 | 31.3*
CCC(C)c1ccccc1NC(=O)COC(=O)c1ccc2[nH]c3c(c2c1)CCCC3 (stereo not drawn) | 14.2 | 5.0 | -17.1 | -0.4 | 70.5*
O=C(N/N=C/c1cc(Cl)ccc1O)c1ccc(Br)cc1 | -19.9 | 0.9 | -26.2 | 0.7 | 34.1*
Cc1ccc(-n2cccn2)c(CN2CCCC(C(=O)c3sccc3C)C2)c1 (stereo not drawn) | -12.8 | -3.8 | -14.3 | 1.4 | 72.6*
CCOc1ccc(CCNC(=O)c2nn(-c3ccc(OC)cc3)c(=O)c3c2c2ccccc2n3C)cc1OCC | · | · | 17.7 | 0.1 | ·
COc1cc(N)c(Cl)cc1C(=O)N[C@@H]1CCN(CCCOc2ccc(F)cc2)C[C@@H]1OC | · | · | -23.9 | 1.1 | 76.6*
SMILES | D2 PAM-1 | D2 ag-1 | D2 PAM-2 | D2 ag-2 | D2 antagonist
COc1ccc(OC)c(NC(=O)NCc2ccc(F)cc2)c1 | -18.2 | -0.1 | -16.1 | 0.8 | 38.9*
CCSc1nnc2c(n1)OC(c1ccc(C)s1)Nc1ccccc1-2 (stereo not drawn) | · | · | -4.1 | -0.3 | ·
COc1cc(NC(=O)C2CC(c3ccccc3Cl)=NO2)cc(OC)c1OC (stereo not drawn) | -3.1 | -2.6 | 5.8 | 0.0 | -1.7
Clc1ccc(/C=C\c2nccc3c2[nH]c2ccccc23)cc1 | -29.4 | 0.8 | -39.9 | 0.0 | 66.4*
O=C(NCCCN1CCCC1)Nc1ccc(F)cc1 | -14.6 | 2.9 | -6.7 | 0.3 | -6.3
COc1ccc(CCNc2ncnc3c2cnn3-c2cc(Cl)ccc2C)cc1 | · | · | · | 0.3 | ·
O=C(Nc1ccc(Nc2ccccc2)cc1)c1cccc(F)c1 | -5.6 | -3.1 | 32.2* | -0.3 | -18.0
CCCCn1c(N)c(N(CCOC)C(=O)COc2ccc(C(C)=O)cc2)c(=O)[nH]c1=O | -8.5 | -2.3 | 5.2 | 0.2 | 2.0
CCc1ccccc1OCC(=O)Nc1ccc(S(=O)(=O)Nc2nc(C)cc(C)n2)cc1 | · | · | · | -1.0 | ·
CCOC(=O)C1CCCN(CCCc2ccccc2)C1 (stereo not drawn) | -10.8 | -3.2 | -22.4 | 1.2 | 70.0*!
CCOc1ccc(-c2nnc(N)s2)cc1 | -9.2 | -0.7 | 73.9* | -0.3 | 0.7
S=c1[nH]nc(-c2ccco2)n1Cc1ccccc1 | -10.2 | 0.4 | 11.0 | -2.4 | 5.9
CC(=O)c1ccc(N2CCN(CC(=O)Nc3ccc4c(c3)OCCO4)CC2)cc1 | 1.4 | -8.4 | -5.4 | -2.0 | 6.5
O=C(Nc1cccc([N+](=O)[O-])c1)Nc1cnccn1 | -3.0 | 1.3 | -1.7 | 37.8* | -0.8
COc1ccc(OC)c(NC(=O)NC2CCCCCCC2)c1 | -41.1 | 14.8 | -16.9 | 0.3 | 10.0
CCCNC(=O)Cn1c(=O)/c(=C\c2ccc(-c3ccc([N+](=O)[O-])cc3)o2)s/c1=C\C(=O)C(C)(C)C | 6.6 | -1.6 | -13.8 | 93.3* | 53.8*
O=C(COC(=O)c1ccc2[nH]c3c(c2c1)CCCC3)Nc1ccccc1Cl | -5.5 | -2.2 | 6.9 | -0.7 | 0.0
N#Cc1nc(-c2ccc(COc3ccccc3)o2)oc1NCc1cccnc1 | · | · | 20.1 | 0.8 | ·
Nc1cc(N)cc(-c2nc3ccccc3[nH]2)c1 | 52.8* | 6.0 | 3.3 | -0.8 | 26.8
CCN1C(C(=O)c2ccccc2)=C(OC(=O)c2ccccc2OC)c2ccccc2S1(=O)=O | · | · | 8.7 | 3.1 | ·
Cc1cc(NC(=O)CCC(=O)N(C2CC2)C2(C(=O)NC3CCCC3)CCC(C)CC2)no1 (stereo not drawn) | -6.1 | -2.9 | -2.1 | 0.2 | 37.2*
CN(CC(=O)Nc1cccc(F)c1)CC(=O)N1CCCCC1 | -2.6 | 8.3 | -4.3 | -0.2 | -1.2
CC1CCN(C(=O)c2cc(-c3ccc4c(c3)OCO4)on2)CC1 | -5.0 | -0.4 | 36.2* | -1.6 | -15.8
O=C(Cn1ccc(C(F)(F)F)n1)N=Nc1c(O)[nH]c2ccc(Br)cc12 | -6.5 | -14.3 | 42.4* | 1.1 | -9.6
Cc1ccc2ccc3cc(C(=O)N4CCN(c5ccccc5)CC4)nc3c2[nH]1 | · | · | 6.6 | -0.5 | ·
CC(=O)Nc1ccc(C(=O)N2CCCC2)cc1 | -21.7 | -1.2 | 32.2* | -0.2 | 1.4
OC1CCCN(c2c3c(nc4cc(-c5cccc(F)c5)nn24)CCCC3)C1 (stereo not drawn) | 2.4 | -0.5 | 0.0 | -0.3 | 46.6*
Cc1cc(C)nc(/N=C(\N)Nc2ccc(-c3ccccc3)cc2)n1 | -15.8 | -7.5 | 5.1 | 19.3 | 6.6
